Assay results: the OligoGym collection

Each sequence was assayed against GIP (assay: pooled miR-30 sensor sort-seq; sequence = guide strand). Conditions: shRNA.
Also: reference of the scale not given here.

| Sequence | sensor-assay potency score (higher = more potent) |
| --- | --- |
| TTGTTGGTGAATCTTGTCCATG | -1.48 |
| TCACCTTAGCATGAGATCCAAC | -1.2 |
| TGATGTTGTGTTTCCAGTCATT | -1.13 |
| TAGCATGAGATCCAACAGGCAG | -0.668 |
| AATACTGTAGTCACTGATGAAA | -1.63 |

Each sequence was assayed against GJB7 in the same assay as above. Conditions: shRNA.

| Sequence | sensor-assay potency score (higher = more potent) |
| --- | --- |
| TACAGTATAGTACATAGTGAAT | -1.64 |
| TAGAGTTTCTTTCTGTGCCTTT | 0.0219 |
| TTGTGTGTCACAGAGTAGCTTT | -0.222 |
| TCTGACTCTAGAGTGACCCTTT | 0.802 |
| TATTCTAAAACAACTAATGTTA | -0.542 |
| TTTGTCTTCCAACTCAGCTTAG | -1.04 |
| TTACAGTATAGTACATAGTGAA | -0.477 |
| TAGTACACATTTTACTATCTGT | -0.554 |
| TTCAACACAATACACAAGCATG | -0.84 |
| TATACTAGTAAATTATAGGCGA | -0.424 |
| TATTTTTGGAGACAGCACTTAA | -0.911 |

These sequences were tested against GKN1 in the same assay as above. Conditions: shRNA.

| Sequence | sensor-assay potency score (higher = more potent) |
| --- | --- |
| TGGTCGTGTAGCACGTTCCTGA | -0.625 |
| TACACTGGTCGTGTAGCACGTT | -0.157 |
| ATTGTTGACACTCACTGACTGC | -0.392 |
| TGATATTATAGTTAGCTAGGGC | -0.211 |
| TTGTTGTCATCATTGACGTTGA | -0.288 |
| TTGTGAACTTCATCTTGTCTTC | -0.21 |
| ATCCATAGTACACTGGTCGTGT | 0.399 |
| TTTGTGCACAATGCATGTCTTC | -0.893 |
| TTTTCTGCACAGCATATTCAGA | -0.973 |
| TTCTTTTGAAAGAGTCTGGTTG | 0.101 |
| TTCATTGTTGACACTCACTGAC | 0.268 |

The sequences below were run against GKN2 in the same assay as above. Conditions: shRNA.

| Sequence | sensor-assay potency score (higher = more potent) |
| --- | --- |
| TTTATAGTCAAAAATTGTGGTA | -0.623 |
| TTAATTTGACTTTTGAGTGTAA | 0.33 |
| TAGAAGAGCATGATCCTGCATG | -0.328 |
| TGGTAGAAGAGCATGATCCTGC | -0.134 |
| TATTTTCTGACTGAATCTCAAA | -1.16 |
| TTATAGTCAAAAATTGTGGTAG | 0.587 |
| TGACTTTTGAGTGTAAACCAAG | -1.39 |

Each sequence was assayed against GLA in the same assay as above. Conditions: shRNA.

| Sequence | sensor-assay potency score (higher = more potent) |
| --- | --- |
| TTTTATTTCCAACATCTGCATA | -1.26 |
| TTTATCATAGCTACAGCCCAGG | -0.597 |
| AACATCAACAATTCTCTCCTGG | 0.959 |
| AACTGTCACAGTAACAACCATC | -1.1 |
| TTAACCTTGAAGTCCATTCATA | -0.885 |
| TTTAGCAGATCTACTCCCCAGT | -0.498 |
